Source: PubChem BioAssay (NCI)
About 83,000 compounds went through this panel and 20% of them were active in at least one assay; those are over-represented in the sample as a whole.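 The endpoint reported here, percent growth, reads 100 for growth as untreated, 0 for no net growth and -100 for all cells dead.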 A number with no mark means an inactive call. The source made the active and inactive calls. How the source made its calls: active means growth percent below 10; inactive means the rest.

Test system: MDA-MB-468 breast
Assay: NCI-60 one-dose screen, 48 h (100 = growth as untreated, 0 = no growth, -100 = all killed)
Conditions: 10 µM unless noted

Structure (SMILES)	growth
CC(C)(C)c1ccc2oc(=O)n(SC(Cl)(Cl)Cl)c2c1	126%
O=c1c2ccccc2sc2c(NCCCNCCO)nc3ccccc3c12	-57.3% (active)
COc1ccc2[nH]c(-c3ccccc3)cc2c1	96.9%
CS(=O)(=O)Nc1cc(-c2ccc3ncnc(Nc4c(Cl)ccc5c4OCO5)c3c2)cnc1Cl	-74.3% (active)
Oc1c(I)cc(I)cc1CNCCCN(Cc1ccccn1)Cc1ccccn1	-55.7% (active)
CCCCCCCCCCCCCCCCCC1=NC(C)(CO)CO1 (stereo not given)	82%
COc1cc(CN(c2ccc(C)cc2)C2OC(=O)c3ccccc32)cc(OC)c1OC (stereo not given)	25%
O=C(Nc1ccccc1)Nc1ncnc2c1ncn2-c1ccccc1	74.3%
COc1cccc(C2C(C#N)=C(N)Oc3cc4c(cc32)OCO4)c1 (stereo not given)	2.26% (active)
O=c1[nH]c(=O)c2cc(Cl)cc(Cl)c2[nH]1	112%
C=C(C)[C@@H]1CC[C@]2(C(=O)NNC(=O)c3cccnc3)CC[C@]3(C)[C@H](CC[C@@H]4[C@@]5(C)CCCNC(C)(C)[C@@H]5CC[C@]43C)[C@@H]12	79.8%
NNC(=O)c1ccccc1N	94.8%
COc1ccc(C2C=C(c3ccc(Cl)c(Cl)c3)N=C3SC(C)=CN32)cc1 (stereo not given)	88.6%
O=C(CN1CCCCC1)Nc1nc(-c2cc3ccccc3oc2=O)cs1	96.3%
CC(=O)Nc1ccc(/C=N/N2CCCCCC2)cc1	98.6%
Cc1c(O)ccc(SC#N)c1C	112%
COc1cc2c(cc1-c1c(C)noc1C)ncc1nc(-c3ccccn3)n([C@H](C)COC(F)F)c12	46.5%
CC(=O)N(N=Nc1ccccc1)c1cccc2ccccc12	84.7%
O=C(N=Nc1c(O)[nH]c2ccccc12)Nc1ccc(Cl)cc1	81.7%
COc1ccc(C2CC(=O)c3c(nc4ccc(Cl)cc4c3N)C2)cc1 (stereo not given)	104%

Structure (SMILES)	growth
CC(C)(C)n1nc(C2CC2)c(Br)c1NC(=O)c1ccccc1F	114%
Nc1nc(Nc2ccccc2)n[nH]1	120%
Cc1ccc(C2CCCCC2)cc1Br	97%
CN(C)c1ccc(N2Cc3ccccc3OC3=C2C(=O)c2c(O)ccc(O)c2C3=O)cn1	-59.4% (active)
COc1cc(C(=O)c2cc(C)c3[nH]c4ccc(C)cc4c3c2C)cc(OC)c1OC	-20.1% (active)
COc1ccc(C(C(=O)O)c2ccc(OC)cc2)cc1	113%
Cc1c(N(C)CS(=O)(=O)O)c(=O)n(-c2ccccc2)n1C	106%
Nc1ncnc2c1N=C(c1ccc(F)cc1)CC(c1sc(Cl)nc1Cl)N2 (stereo not given)	91.4%
CN1CCN(C(=O)[C@]2(C)CC[C@]3(C)CC[C@]4(C)C(=CC(=O)[C@@H]5[C@@]6(C)CCC(=O)NC(C)(C)[C@@H]6CC[C@]54C)[C@@H]3C2)CC1	101%
CS(=O)(=O)c1ccc(-c2nc3ccccn3c2/C=N/Nc2nc(-c3ccc(Br)cc3)cs2)cc1	102%
S=C(S)NCCc1c[nH]c2ccccc12	98.6%
CC(=O)NCC(=O)c1ccc([N+](=O)[O-])cc1	117%
Cc1nc(Nc2n[nH]c3c2CN(C(=O)N[C@H](CN(C)C)c2ccccc2)C3(C)C)c2sccc2n1	-44.3% (active)
COc1ccc(-c2nc(-c3cc(OC)cc(OC)c3)[nH]c2-c2ccc(OC)cc2)cc1	31.4%
COc1cc(-c2nn(-c3cccc(NC(=O)NCCNC(=O)c4cccc(C(F)(F)F)c4)c3)cc2-c2ccncc2)ccc1Cl	7.11% (active)
Nc1ccc(Oc2ccccc2)c(Cl)c1	92.1%
Cn1cc(-c2ccc3ncc(-c4ccc(CC(=O)Nc5cc(C(C)(C)C)nn5C)cc4)cc3c2)cn1	-2.1% [30 µM] (active)
Cc1nc2n(c(=O)c1CCN1CCC(c3noc4cc(F)ccc34)CC1)CCC[C@@H]2O	100%
CC(C)(C)n1cc(-c2ccnc(NCCCNS(=O)(=O)c3ccccc3)c2)c(-c2ccccc2)n1	25.1%
COc1cnc2c(c1)C(=O)c1c-2n(CCCN2CCCC2)c(=O)c2cc(Cl)ccc12	50.4%
